Only some compounds are listed: those with a hit (about 2.4% of all), similar ones and a draw of the others.
PREPL inh – inhibits the human prolyl oligopeptidase-like enzyme; Q4J6C6; recombinant PREPL, fluorescence polarization activity-based probe; inhibition, % at 5.96 µM; 0.68% of 320,000 active; AID 2751; in the data active = inhibition above about 43%
Rpn11 block – inhibitors of human proteasome Rpn11. O00487. human 26S proteasome, Ub4-pepOG fluorescence polarization; 20S core pre-blocked with epoxomicin. inhibition, % at 20 µM. 0.59% of 360,000 active. AID 588493;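 active = inhibition at 20 µM, scaled to each plate's controls, above about 33%, limit read from the data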
Target sequence (O00487 whole entry, looked up): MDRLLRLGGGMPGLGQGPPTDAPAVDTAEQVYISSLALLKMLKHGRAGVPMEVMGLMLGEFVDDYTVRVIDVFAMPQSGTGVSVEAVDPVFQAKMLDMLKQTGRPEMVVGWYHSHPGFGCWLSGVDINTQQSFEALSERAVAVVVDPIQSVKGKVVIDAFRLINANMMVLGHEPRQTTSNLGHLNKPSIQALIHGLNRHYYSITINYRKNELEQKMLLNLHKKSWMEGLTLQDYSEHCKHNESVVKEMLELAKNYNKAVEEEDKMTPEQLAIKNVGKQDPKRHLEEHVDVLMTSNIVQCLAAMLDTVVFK
NadD block – blocks S. aureus nicotinate mononucleotide adenylyltransferase; purified NadD enzyme, colorimetric absorbance read-out; inhibition, % at 20 µM; 0.78% of 360,000 active; in the data active = inhibition above about 26%
PP1 inh – counter-screen for PP5 inhibitors: inhibitors of human PP1-alpha. P62136. purified PP1alpha, OMFP fluorescence. inhibition, % at 6.7 µM. 0.9% of 320,000 active;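 active = inhibition above the mean inhibition of all tested compounds plus 3 SD, computed separately for each screening campaign, cut at about 15% in these data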
Target sequence (P62136 whole entry, looked up): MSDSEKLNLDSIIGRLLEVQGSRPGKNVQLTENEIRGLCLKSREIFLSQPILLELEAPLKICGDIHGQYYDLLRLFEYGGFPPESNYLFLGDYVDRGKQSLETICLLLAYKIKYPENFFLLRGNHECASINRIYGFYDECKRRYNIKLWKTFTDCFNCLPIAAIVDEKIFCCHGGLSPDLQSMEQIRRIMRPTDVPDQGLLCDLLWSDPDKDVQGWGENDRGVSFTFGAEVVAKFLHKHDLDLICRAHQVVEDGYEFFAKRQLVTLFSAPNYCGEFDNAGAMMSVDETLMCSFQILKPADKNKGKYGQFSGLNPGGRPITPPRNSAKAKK
PP5 primary – PP5 (human) phosphatase inhibition; P53041; purified PP5c, OMFP substrate fluorescence; inhibition, % at 6.7 µM; 0.18% of 320,000 active; AID 1987;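 active = inhibition above the campaign's mean inhibition across all tested compounds plus 3 SD, cut at about 9.5% in these data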
PP1 confirm – human PP1 phosphatase inhibition, confirmation | inhibition, % at 6.7 µM | 52% of 1,900 active | AID 2358 | purified PP1alpha, OMFP substrate fluorescence | shares compounds with PP1 inh;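 active = mean PP1 inhibition above a set limit taken from the earlier primary screen, cut at about 15% in these data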
PP5 inh counter – counter-screen for PP1 inhibitors: human PP5 phosphatase inhibition; shares compounds with PP1 inh; purified PP5c, OMFP fluorescence; inhibition, % at 6.7 µM; 4% of 1,900 active;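 active = mean PP5 inhibition over triplicate wells above about 9.5% taken from the earlier PP1 screen, limit read from the data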
Of the large screens only hits and unclear results are named; the others gave an inactive call (follow-up assays come after a bar, where shown).

CCOC(=O)c1sc(N2C(=O)C(O)=C(C(=O)c3ccco3)C2c2ccc(C)o2)nc1C (centres undefined)	PP1 inh 23 | PP1 confirm 23 | PP5 inh counter inactive
CC(=O)c1ccc(NC(=O)N[C@@H](CC(C)C)C(=O)O)cc1	PP1 inh 18 | PP1 confirm inactive | PP5 inh counter inactive
COc1cccc(N=Nc2c(=O)[nH]n3c(=O)c4c([nH]c23)CCC4)c1	PP1 inh 20 | PP1 confirm 16 | PP5 inh counter inactive
Cc1nc2nc(C)c(C)nc2nc1C	none (no result: PREPL inh, PP1 inh, PP5 primary)
CC(=O)Nc1ccc(C(=O)NCC2(N3CCCCC3)CCCCC2)cc1	none
Cc1cc(C(=O)C(C)OC(=O)c2ccc(NC(=O)CC#N)cc2)c(C)n1-c1ccccc1 (centres undefined)	PP1 inh 18.9 | PP1 confirm inactive | PP5 inh counter inactive
CCC/C(O)=C1\C(=O)CC(C)(C)CC1=Nc1ccccc1O	none
Cc1ccc(C(=O)N/C(=C/c2ccc(-c3cc(C(F)(F)F)ccc3Cl)o2)C(=O)NCc2cccnc2)cc1	PP1 inh 22 | PP1 confirm inactive | PP5 inh counter inactive
Cn1cnnc1SCc1ccc(C(=O)N=Nc2c(O)n(Cc3ccc(Cl)cc3)c3ccccc23)cc1	NadD block 35, PP1 inh 20 | PP1 confirm 16 | PP5 inh counter inactive
O=C(N/N=C/c1cc([N+](=O)[O-])ccc1O)NC12CC3CC(CC(C3)C1)C2	PP1 inh 20 | PP1 confirm 17 | PP5 inh counter inactive
CCCOC(=O)c1ccc(Oc2c(-c3ccc(OC)cc3O)n[nH]c2C)cc1	none
COC(=O)c1nnn(-c2nonc2N)c1CN1CCc2ccccc21	none
CCc1nn2cc(C(=O)c3cc(Cl)ccc3O)cnc2c1-c1ccc(F)cc1	none
Cc1cc(C)cc(Cn2cc(CN3CC(N(C)C)CS3(=O)=O)nn2)c1 (centres undefined)	none (no result: PREPL inh, Rpn11 block, PP1 inh, PP5 primary)
CC1=C(C(=O)OCc2ccccc2)C(c2ccc(-c3ccccc3)cc2)NC(=O)N1CCCCCC(=O)O (centres undefined)	PP1 inh 19 | PP1 confirm inactive | PP5 inh counter inactive
N#Cc1ccccc1NC(=O)CSc1nnc(-c2ccncc2)o1	PP1 inh 33 | PP1 confirm inactive | PP5 inh counter inactive
CC(C)=CCc1c(O)cc2oc3c(CC=C(C)C)c(O)c(O)c(CC=C(C)C)c3c(=O)c2c1O	PP1 inh 39 | PP1 confirm 33 | PP5 inh counter inactive
COc1ccc(C2CC(c3ccccc3)=NN2C(=O)COC(=O)c2cc(S(=O)(=O)N3CCOCC3)ccc2Cl)cc1 (centres undefined)	PP1 inh 20.3 | PP1 confirm inactive | PP5 inh counter inactive
O=C(O)CCN1C(=O)/C(=C\c2cccc(OCC(=O)Nc3ccc(Cl)cc3)c2)SC1=S	PP1 inh 24 | PP1 confirm inactive | PP5 inh counter inactive
COc1ccc(Nc2nnc(Cc3ccc(Cl)cc3)c(=O)[nH]2)c(OC)c1	none
CCOc1cc(Br)cc(/C=N/NC(=O)c2cccnc2)c1O	PP1 inh 22.4 | PP1 confirm 18.6 | PP5 inh counter inactive
C=CCNC(=S)Nc1cc(S(=O)(=O)N2CCOCC2)ccc1-n1cncn1	none
CCCCn1nnnc1C(c1cc2ccccc2o1)N1CCN(c2cc(C)nc3ccccc23)CC1 (centres undefined)	none (no result: PREPL inh, Rpn11 block, PP1 inh, PP5 primary)
CCN(Cc1ccccc1)S(=O)(=O)c1ccc(C(=O)Nc2nnc(C)o2)cc1	PP1 inh 38 | PP1 confirm 26 | PP5 inh counter inactive
CN1CCN(S(=O)(=O)c2cccc(C(=O)Oc3ccc(Br)cc3F)c2)CC1	PP1 inh 34 | PP1 confirm inactive | PP5 inh counter inactive
CCCN(CCC)c1nc(-c2ccccn2)nc2ccccc12	none (no result: PREPL inh, PP1 inh, PP5 primary)
O=C(Oc1ccc(=O)[nH]n1)c1ccccc1	none (no result: PREPL inh, PP1 inh, PP5 primary)
Nc1nc(-c2ccccn2)nc(N)c1Cc1ccc(Cl)cc1Cl	PP1 inh 34.1 | PP1 confirm 46.9 | PP5 inh counter inactive
COc1ccc(C2=NN(C(=O)c3cccs3)C(c3ccccc3O)C2)cc1 (centres undefined)	PP1 inh 27.2 | PP1 confirm 18.8 | PP5 inh counter inactive
CC(=O)c1ccc(N2CCN(C(=O)CCCc3nc4ccccc4s3)CC2)cc1	none
Cc1ccc(-n2nc3c(c2NC(=O)c2cccs2)CS(=O)(=O)C3)cc1	none
N#CCc1ccc(NC(=O)CSc2nnc(C3CC3)n2C2CC2)cc1	none
O=C(N=Nc1c(O)[nH]c2ccccc12)c1cc(-c2cccs2)[nH]n1	PP1 inh 18 | PP1 confirm 24 | PP5 inh counter inactive
SC(COCc1ccccc1)CN1CCN(Cc2ccc3c(c2)OCO3)CC1 (centres undefined)	PP1 inh 25 | PP1 confirm inactive | PP5 inh counter inactive
C[C@H]1COC(=O)[C@H](CC(=O)OC(C)(C)C)C/C=C\C[C@@H](CC(=O)N[C@@H](CO)Cc2ccccc2)C(=O)N1	none (no result: PP1 inh, PP5 primary)
Cc1ccccc1C(=O)NNS(=O)(=O)c1cccc([N+](=O)[O-])c1	none
O=C(NCc1cccnc1)/C(=C/c1ccc(-c2cccc(C(F)(F)F)c2)o1)NC(=O)c1ccccc1	none
COc1cc(OC)nc(NC(=O)CS(=O)(=O)c2ccccc2)n1	PP1 inh 30 | PP1 confirm inactive | PP5 inh counter inactive
Cc1ccc(NC(=O)CSc2nc(O)cc(=O)n2-c2ccc(C)cc2)cc1	PP1 inh 24.9 | PP1 confirm inactive | PP5 inh counter inactive
CC(C)CN(C(=O)COC(=O)CNC(=O)c1ccccc1F)c1c(N)n(Cc2ccccc2)c(=O)[nH]c1=O	none
O=C(NC(=S)Nc1ccc(Cl)cc1)c1ccccc1	none
CCc1nnc(NC(=O)c2ccc(S(=O)(=O)N(CC)Cc3ccccc3)cc2)o1	PP1 inh 36 | PP1 confirm 32 | PP5 inh counter inactive
Cc1ccc2nc(-c3ccccn3)c(Nc3ccccc3C)n2c1	PP1 inh 30.0 | PP1 confirm 41.7 | PP5 inh counter inactive
COc1ccc2nc3cc(Cl)ccc3c(Nc3cc(C(C)C)c(O)cc3C)c2c1	PP1 inh 29 | PP1 confirm inactive | PP5 inh counter inactive
COc1ccc(-c2cc(-c3ccc(Cl)cc3)c(C#N)c(SCC(=O)O)n2)cc1	PP1 inh 48.3 | PP1 confirm 27.5 | PP5 inh counter inactive
CCOC(=O)c1sc(N2C(=O)C(O)=C(C(=O)c3ccco3)C2c2ccc([N+](=O)[O-])cc2)nc1C (centres undefined)	PP1 inh 41 | PP1 confirm 36 | PP5 inh counter inactive
